Assay results from PubChem BioAssay AID1159580 (chemical genetic matrix, 2015).
Values joined by “and” are separate entries in the source; they are usually repeats but may differ in a detail not shown here. Identical values can stand only once. About 2,000 (36%) of roughly 5,500 compounds were called active. Another 18% or so got no clear call; they are omitted. No stated cut-off is given here; in the data, active means normalized growth mostly below about 0.91 (no sharp cut-off); inconclusive means no clear call, values can overlap the other calls; inactive means mostly above about 0.92. This is one part of the list.

Experiment: chemical genetic growth profiling, strain panel (AID 1159580);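 further: tested at 20 µM; growth read once vehicle control cultures reached saturation at 30 °C; 1 = growth at the plate median or of vehicle wells; lower values mean less growth of the strain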
Conditions: S. cerevisiae deletion strains, growth OD

Measured: normalized growth

CO[C@@H]1[C@@H](OC(N)=O)[C@@H](O)[C@H](Oc2ccc3c(O)c(NC(=O)c4ccc(O)c(CC=C(C)C)c4)c(=O)oc3c2C)OC1(C)C
inactive: locus YAL013W, strain DEP1, hits give low values 1.02 | locus YAL021C, strain ccr4, hits give low values 1.03 | locus YAL026C, strain drs2, hits give low values 1.02 | locus YAL030W, strain snc1, hits give low values 1.03 | locus YBL061C, strain skt5, hits give low values 1.02 | locus YBR009C, strain hhf1, hits give low values 1.02 | locus YBR021W, strain FUR4, hits give low values 1.04 | locus YBR023C, strain chs3, hits give low values 1.04 | locus YBR171W, strain sec66, hits give low values 1.06 | locus YBR229C, strain ROT2, hits give low values 1.01 | locus YBR231C, strain swc5, hits give low values 1.04 | locus YBR279W, strain paf1, hits give low values 1.05 | locus YCL011C, strain gbp2, hits give low values 1.03 | locus YCL016C, strain dcc1, hits give low values 1.04 | locus YCL029C, strain bik1, hits give low values 0.995 | locus YCL061C, strain MRC1, hits give low values 1.03 | locus YCL069W, strain vba3, hits give low values 1.03 | locus YCR088W, strain abp1, hits give low values 1.04 | locus YDL005C, strain med2, hits give low values 1.04 | locus YDL035C, strain GPR1, hits give low values 1.01 | locus YDL040C, strain nat1, hits give low values 1.03 | locus YDL074C, strain BRE1, hits give low values 0.955 | locus YDL101C, strain DUN1, hits give low values 1.02 | locus YDL134C, strain PPH21, hits give low values 1.01 | locus YDL185W, strain tfp1, hits give low values 0.945 | locus YDL192W, strain arf1, hits give low values 0.988 | locus YDR001C, strain nth1, hits give low values 1.03 | locus YDR069C, strain doa4, hits give low values 1.01 | locus YDR101C, strain arx1, hits give low values 1.01 | locus YDR137W, strain rgp1, hits give low values 0.998 | locus YDR150W, strain NUM1, hits give low values 1.02 | locus YDR159W, strain sac3, hits give low values 0.98 | locus YDR162C, strain NBP2, hits give low values 0.968 | locus YDR195W, strain ref2 1.04 | locus YDR297W, strain sur2, hits give low values 1.03 | locus YDR318W, strain mcm21, hits give low values 0.991 | locus YDR334W, strain swr1, hits give low values 1.03 | locus YDR335W, strain msn5, hits give low values 1.06 | locus YDR388W, hits give low values 0.991 | locus YDR392W, strain spt3, hits give low values 0.999 | locus YDR502C, strain sam2, hits give low values 0.999 | locus YEL003W, strain gim4, hits give low values 0.999 | locus YEL037C, strain rad23, hits give low values 1.04 | locus YEL061C, strain CIN8 (second series), hits give low values 1.02 | locus YEL061C, strain CIN8, hits give low values 0.992 | locus YER015W, strain faa2, hits give low values 1.04 | locus YER016W, strain bim1, hits give low values 1.03 | locus YER110C, hits give low values 0.985 | locus YER111C, strain swi4, hits give low values 1.03 | locus YER155C, strain BEM2 (second series), hits give low values 1.06 | locus YER155C, strain BEM2, hits give low values 1.04 | locus YER167W, strain BCK2, hits give low values 1.02 | locus YFR010W, strain ubp6, hits give low values 1.02 | locus YGL078C, strain dbp3, hits give low values 0.954 | locus YGL086W, strain mad1, hits give low values 1.02 | locus YGL167C, strain pmr1, hits give low values 1.02 | locus YGL173C, strain kem1, hits give low values 1.05 | locus YGL227W, strain vid30, hits give low values 1.03 | locus YGL240W, strain doc1, hits give low values 1.01 | locus YGL248W, strain PDE1, hits give low values 1.02 | locus YGL253W, strain hxk2, hits give low values 1 | locus YGR078C, strain PAC10, hits give low values 1.01 | locus YGR135W, strain pre9, hits give low values 0.993 | locus YGR229C, strain SMI1, hits give low values 1.01 | locus YGR252W, strain gcn5, hits give low values 1.16 | locus YHR013C, strain ard1, hits give low values 1.05 | locus YHR027C, strain rpn1, hits give low values 1.04 | locus YHR030C, strain SLT2, hits give low values 1.02 and 0.882 | locus YHR079C, strain IRE1 (second series), hits give low values 0.986 | locus YHR079C, strain IRE1, hits give low values 0.87 | locus YHR094C, strain hxt1, hits give low values 0.995 | locus YHR129C, strain ARP1, hits give low values 1 | locus YHR142W, strain chs7, hits give low values 1.01 | locus YHR200W, strain rpn10, hits give low values 0.989 | locus YIL066C, strain RNR3, hits give low values 1.01 | locus YIL073C, strain SPO22, hits give low values 0.71 | locus YIL125W, strain kgd1, hits give low values 0.964 | locus YIR030C, strain dcg1, hits give low values 0.992 | locus YJL092W, strain hpr5, hits give low values 1.03 | locus YJL095W, strain BCK1 (second series), hits give low values 1.04 | locus YJL095W, strain BCK1, hits give low values 1.04 and 0.919 | locus YJL115W, strain asf1, hits give low values 1.04 | locus YJL129C, strain trk1, hits give low values 0.971 | locus YJL134W, strain LCB3, hits give low values 1.01 | locus YJL154C, strain vps35, hits give low values 1.04 | locus YJL164C, strain tpk1, hits give low values 1.02 | locus YJL166W, strain qcr8, hits give low values 1.04 | locus YJL168C, strain set2, hits give low values 0.988 | locus YJL187C, strain SWE1 (second series), hits give low values 1.01 | locus YJL187C, strain SWE1, hits give low values 1.03
